Test results published in article PMC4336329 (PLoS ONE, 2015).
Screen size: about 310,000 compounds; about 14,000 (4.5%) showed an effect of 50% or more. The effect is printed as a negative number. This is one part of a sample in which strong results are shown more often than they occur.

Target: human ether-à-go-go-related gene (hERG) potassium channel (human, UniProt Q12809)
Experiment: primary screen, population patch clamp on CHO cells stably expressing hERG; higher = less effect of the substance
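Further: peak tail current of the secondary pulse compared with the same well before compound.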

Chain of human ether-à-go-go-related gene (hERG) potassium channel (Q12809 whole entry, looked up): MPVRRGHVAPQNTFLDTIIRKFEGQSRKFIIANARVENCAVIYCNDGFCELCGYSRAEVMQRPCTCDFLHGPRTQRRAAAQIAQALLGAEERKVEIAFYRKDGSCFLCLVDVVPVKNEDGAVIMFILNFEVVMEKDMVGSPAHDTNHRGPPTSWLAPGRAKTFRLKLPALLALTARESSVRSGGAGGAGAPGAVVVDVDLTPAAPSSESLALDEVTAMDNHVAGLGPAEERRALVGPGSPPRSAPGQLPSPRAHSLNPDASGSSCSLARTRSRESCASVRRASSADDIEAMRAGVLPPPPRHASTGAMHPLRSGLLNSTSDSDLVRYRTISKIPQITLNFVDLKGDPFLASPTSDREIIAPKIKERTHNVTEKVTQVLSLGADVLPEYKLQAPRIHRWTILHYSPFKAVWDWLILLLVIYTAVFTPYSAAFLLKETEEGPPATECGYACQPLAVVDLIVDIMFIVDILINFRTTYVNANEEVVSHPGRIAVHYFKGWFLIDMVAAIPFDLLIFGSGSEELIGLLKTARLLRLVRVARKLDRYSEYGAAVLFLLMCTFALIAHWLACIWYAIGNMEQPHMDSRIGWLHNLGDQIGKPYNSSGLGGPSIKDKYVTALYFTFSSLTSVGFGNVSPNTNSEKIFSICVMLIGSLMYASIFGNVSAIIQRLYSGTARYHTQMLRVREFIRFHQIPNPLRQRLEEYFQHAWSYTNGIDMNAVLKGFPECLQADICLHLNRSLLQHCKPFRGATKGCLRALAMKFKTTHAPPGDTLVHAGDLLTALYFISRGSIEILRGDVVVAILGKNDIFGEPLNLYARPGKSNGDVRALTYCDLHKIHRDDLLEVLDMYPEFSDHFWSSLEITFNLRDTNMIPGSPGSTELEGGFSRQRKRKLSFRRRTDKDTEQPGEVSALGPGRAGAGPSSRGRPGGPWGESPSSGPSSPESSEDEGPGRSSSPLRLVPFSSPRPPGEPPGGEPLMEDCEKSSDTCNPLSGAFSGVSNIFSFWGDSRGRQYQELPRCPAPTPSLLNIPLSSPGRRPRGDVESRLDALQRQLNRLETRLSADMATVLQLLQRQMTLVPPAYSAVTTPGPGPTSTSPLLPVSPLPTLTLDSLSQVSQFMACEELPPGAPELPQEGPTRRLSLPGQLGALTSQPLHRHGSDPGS

Row | Compound | hERG current change (%, negative = inhibition) at 10uM [%]
1 | COc1cccc(-c2ccc(NC(=O)C3CCCN(Cc4cnn(C)c4)C3)cc2)c1 (centres unmarked) | -37
2 | Cc1cccc(Nc2ccc([N+](=O)[O-])cn2)c1 | 10.9
3 | O=C(CSc1nc2ccccc2c(=O)[nH]1)N1CCN(c2ccccc2F)CC1 | 9.44
4 | Cc1cccn2c(=O)nc(SCC(=O)Nc3ccc4c(c3)OCO4)nc12 | -5.58
5 | Cc1csc(NC(=O)CSc2ccc(-c3ccc(F)cc3)nn2)n1 | -26.8
6 | Cn1cnnc1SCc1ccccc1[N+](=O)[O-] | 13.7
7 | Nc1c2c(nc3c1CCCC3)CCCC2.O=C(O)c1cc[nH]c(=O)c1 | -10.1
8 | CC(=O)Oc1ccc(/C=N/NC(=O)c2ccc(N(C)S(=O)(=O)c3ccccc3)cc2)cc1 | 12.8
9 | CCC1Sc2ccccc2N(CC(=O)NC2CC2)C1=O (centres unmarked) | 7.59
10 | CCOc1cc2c(cc1OCC)-n1cccc1C(c1ccc(OC)c(OC)c1)NC2.Cl (centres unmarked) | -30.2
11 | O=C(C[n+]1cccc(O)c1)NCc1ccc(Cl)cc1.[Cl-] | 24.2
12 | COc1ccc(S(=O)(=O)NCCc2nnc3ccc(SCC(=O)Nc4nc(C)cs4)nn23)cc1 | 25.3
13 | CC(C)[C@H](NC(=O)c1ccco1)C(=O)OCC(=O)N1CC(=O)Nc2ccccc21 | 13.3
14 | CC(C)N(Cc1cn[nH]c1-c1ccc(-c2ccccc2)cc1)Cc1nccn1C | -71.9
15 | COc1ccc(S(=O)(=O)N/N=C(/C)c2ccco2)cc1 | -6.76
16 | CCCCn1c(C)c(C(=O)O)c2cc(OC)ccc21 | 1.59
17 | COc1ccc2cc(OCC(=O)NNC(=O)Nc3ccc(C(C)=O)cc3)ccc2c1 | 9.54
18 | COc1ccc(NC(=O)CN(C)C(=O)CCCNC(=O)c2ccc(Cl)cc2)cc1 | -30.8
19 | CCn1ccnc1CN1CCC(n2nccc2NC(=O)CCc2ccccc2)CC1 | -3.91
20 | C=CCc1cc(C)ccc1OCC(O)CN1CCN(c2ccccc2)CC1 (centres unmarked) | -47.5
21 | Cc1[nH]c2ccccc2c(=O)c1SC(F)(F)C(F)C(F)(F)F (centres unmarked) | -5.97
22 | COc1cccc(NC(=O)CSc2nnc(-c3ccoc3C)n2-c2ccccc2)c1 | -85.7

Row | Compound | hERG current change (%, negative = inhibition) at 10uM [%]
23 | C=CCc1ccccc1OCC(O)CN1CCN(c2ccccc2F)CC1.Cl (centres unmarked) | -40.9
24 | N#CC1(NC(=O)CSc2nc3ccccc3s2)CCCCC1 | -15.7
25 | COc1cc(CN2CCN(Cc3ccc4cc(F)ccc4n3)CC2CCO)cc(OC)c1 (centres unmarked) | -64.4
26 | O=C(NN=C1CCCC1)c1cccc(O)c1 | 8.96
27 | O=C(N/N=C\c1ccc(-c2ccc([N+](=O)[O-])cc2)o1)C1COc2ccccc2O1 (centres unmarked) | -7.36
28 | COc1ccc(CN2CCNC(=O)C2CC(=O)NCc2cn[nH]c2-c2ccccc2)c(F)c1 (centres unmarked) | -1.07
29 | CCCN(CC#CC(O)(c1ccccc1)c1cccnc1)CCC (centres unmarked) | -37.3
30 | CCOC(=O)c1cnc2c(Cl)cc(Cl)cc2c1NCCCN1CCOCC1 | -4.47
31 | CCN(CC)CCCN=C(C)c1c(O)n(C2CCCCC2)c(=O)[nH]c1=O | -48.7
32 | CCN(Cc1ccccc1)C(=O)CN1C(=O)COc2ccc(S(=O)(=O)NC3CCCC3)cc21 | -54.2
33 | C1=C(CCNc2ncnc3c2cnn3-c2ccccc2)CCCC1 | 8.79
34 | Cc1c(NS(=O)(=O)c2cc(C(=O)NCc3ccco3)cc(Cl)c2Cl)c(=O)n(-c2ccccc2)n1C | -39.5
35 | CCCCN(CCCC)CCNC(=O)CN1C(=O)CSc2ccc(S(=O)(=O)N3CCCCC3)cc21 | -74.7
36 | O=C(N/N=C/c1ccoc1)c1cccc([N+](=O)[O-])c1 | 9.75
37 | CCOc1ccc(CN2CCSCC2)cc1 | 2.36
38 | O=C(C1CC=CCC1)N1CCC(CO)(Cc2ccc(Cl)cc2)CC1 (centres unmarked) | -7.77
39 | CCOC(=O)N1CCN(/C=C(\C#N)c2nc3ccccc3s2)CC1 | -58.5
40 | COc1ccc(CCC(=O)NCc2cn3ccc(C)cc3n2)cc1 | -52
41 | COc1ccc(NC(=O)CS(=O)CC(=O)Nc2ccc(-n3cnnn3)c(C)c2)cc1 (centres unmarked) | 12.4
42 | CCOC(=O)C1(Cc2ccccc2C(F)(F)F)CCN(C2CCN(C(C)=O)CC2)CC1 | -18.6
43 | Cc1ccc(N2C(=O)C3C4C=CC(C4)C3C2=O)cc1C (centres unmarked) | 13.3
44 | O=c1c2ccccc2nc(SCCN2CCCCC2)n1CCc1ccccc1 | -71.7
